Assay results as given in PubChem BioAssay (NCI).
Compounds without any hit were thinned out: in the full panel of roughly 83,000, 20% have a hit.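 Single-concentration screen, 48 h exposure, 96-well plates. Endpoint: percent growth. Below 10 = active.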 Unmarked numbers belong to inactive results. Calls of active or inactive are those of the source.

Assays:
Experiment in all cases: NCI-60 one-dose screen, 48 h (100 = growth as untreated, 0 = no growth, -100 = all killed)
Conditions in all cases: 10 µM unless noted
[1] = system: HCT-15 colon
[2] = system: HT29 colon
[3] = system: SNB-75 CNS
[4] = system: SNB-19 CNS
[5] = system: PC-3 prostate
[6] = system: SK-MEL-5 melanoma
[7] = system: UACC-62 melanoma
[8] = system: LOX IMVI melanoma
[9] = system: SK-MEL-28 melanoma
[10] = system: U251 CNS

| SMILES | growth [1] | growth [2] | growth [3] | growth [4] | growth [5] | growth [6] | growth [7] | growth [8] | growth [9] | growth [10] [%] |
| --- | --- | --- | --- | --- | --- | --- | --- | --- | --- | --- |
| CSc1nnc2c(=O)n(C)c(=O)n(C)c2n1 | 100% | 111% | 100% | 97.5% | 83.2% | 106% | 95.8% | 83.5% | 95.5% |  |
| CC1(C)[C@H](O)CC[C@]2(C)[C@@H]1CC[C@@]13C[C@@H](CC[C@H]12)[C@@](O)(CO)C3 | 105% | 112% | 102% | 99.7% | 111% | 101% | 105% | 103% | 108% |  |
| CC1(C)NCCC[C@]2(C)[C@H]3CC=C4[C@@H]5C[C@@](C)(CO)CC[C@]5(C)CC[C@@]4(C)[C@]3(C)CC[C@@H]12 | 29.9% | 5.18% (active) | 98.9% | 61.6% |  | 50.7% | 73.6% | 45.2% |  |  |
| COc1ccc2c(Nc3ccc(NS(C)(=O)=O)cc3)c3ccccc3nc2c1 | 1.84% (active) | -45.4% (active) | -15.8% (active) | 13.2% | 6.89% (active) | -94.6% (active) | -65.4% (active) | -5.18% (active) | -13.5% (active) |  |
| CC(=O)O[C@H]1CC[C@@]2(C)[C@@H](CC[C@@H]3[C@@H]2CC[C@@]2(C)[C@H]3CC[C@]2(O)C(C)=O)C1 | 102% | 107% | 94.9% | 102% | 95.7% | 94% | 91% | 99.2% | 103% |  |
| COc1cc(C2CC(c3cccc(Nc4ccncc4)c3)=NN2c2ccc(Cl)cc2)cc(OC)c1OC (stereo unspecified) | -36.4% (active) | -30.3% (active) | 26.1% | 57.9% | -22% (active) | -50.7% (active) | 91.1% | -88.8% (active) | -83.2% (active) |  |
| Cc1ccc(C2CC(c3cccc(Nc4ccncc4)c3)=NN2c2ccccc2)cc1 (stereo unspecified) | -82.6% (active) | -42% (active) | -95.6% (active) | -76.8% (active) | -66.7% (active) | -94.1% (active) | -94.9% (active) | -100% (active) | -98.9% (active) |  |
| O=C(c1ccccc1)N1N=C(c2ccc(-n3ccc(C(F)(F)F)n3)cc2)CC1c1ccc[nH]1 (stereo unspecified) | 70.6% | 87.1% | 80.6% | 92.7% |  | 101% |  | 80% | 92.2% |  |
| COc1ccccc1N1CCN(C(=O)c2ccc3nc(NC(=O)c4ccc(NCCc5ccccc5)c([N+](=O)[O-])c4)sc3c2)CC1 | 81.5% | 83.4% | 91.4% |  | 77.9% | 84.4% | 71.8% | 81.6% |  | 86.4 |
| O=C1c2ccccc2C(=O)c2c(NCCN=Cc3ccccc3O)cccc21 | 40.7% | 32.4% | 68.4% | 65.3% | 66.7% | 61.9% | 62.8% | 21.3% | 91.7% |  |
| COc1cc(-c2nc3occn3c2-c2ccnc(NCCNS(=O)(=O)c3ccc(Cl)cc3)n2)ccc1F | 74.7% | 53.1% | 69.1% | 91.6% | 56.4% | 66.1% | 57.1% | 81.9% | 102% |  |
| N#Cc1cc(-c2nc3ccccc3s2)c(=O)n(NS(=O)(=O)c2ccc(Cl)cc2)c1N | 103% | 109% | 63.1% | 102% | 98.5% | 99.5% | 88.2% | 97% | 111% |  |
| COC(=O)C1NC(=S)N(c2ccc(Cl)cc2)C1/C=C/c1ccccc1 (stereo unspecified) | 99.4% | 104% | 127% | 103% | 86.2% | 102% | 89.3% | 78.5% | 118% |  |
| CC(=O)[C@@H]1CC[C@]2(C(=O)n3ccnc3)CC[C@]3(C)[C@H](CC[C@@H]4[C@@]5(C)Cc6c([nH]c7ccccc67)C(C)(C)[C@@H]5CC[C@]43C)[C@@H]12 | 87.7% | 81.2% | 101% | 88.4% | 63.7% | 94.3% | 94.1% | 87.2% | 96% |  |
